Measured values as given in the OligoGym collection.

The sequences below were run against ZBTB24 (assay: pooled miR-30 sensor sort-seq; sequence = guide strand). Conditions: shRNA.
Also: reference of the scale not given here.

In order of falling sensor-assay potency score (higher = more potent):
1. TTAAATTCTGCAGTTGCTCTGG  0.17
2. TTAACCACAAAGTTTTGTCTAT  -0.0895
3. TTGCTGTATCGACTCTGGCTTG  -0.983
4. TTAAGAACTGAGCAGTAGCCAG  -1.12
5. TTGGTGGTCAGAGCCTTGCTGC  -1.29

Each sequence was assayed against ZBTB39 in the same assay as above. Conditions: shRNA.

In order of falling sensor-assay potency score (higher = more potent):
1. TTAGACATCTACTATTTGGGGA  0.801
2. TATTATGCTAGAGACAATCTGG  0.145
3. TTCAACACTAGCAAAAACCTGT  -0.0406
4. TAAGCAGACACCAACATCCCTG  -0.047
5. TAGAACTTTCTTGCACACCTGG  -0.103
6. TTAAGTACACAGACCACCCAGC  -0.108
7. TTAGTTTCACACATGTCGCAGG  -0.128
8. AAGTCCACCACATAGGTCCTGG  -0.52
9. TAAAGAAACATCAAAATCGAGT  -0.558
10. TTAAACACAACACAGAACAGAA  -0.952
11. TTGCTTGTGAAACAGCCCGGGG  -1.25
12. TAGTGTTTCAAGCAAAACCATT  -1.46

What follows are sequences tested against ZBTB5 in the same assay as above. Conditions: shRNA.

In order of falling sensor-assay potency score (higher = more potent):
1. TTACAAACTACTTTCTGACTGC  0.686
2. TTTTGCATCACTATACAGGGAT  0.397
3. ATCAAAACTAGTCTCAACCTGA  0.322
4. TTGATAGAACTTTATGATCTGT  0.242
5. TACTTGATTACTTCTATGCTAT  0.0849
6. TACAATGACACAATCACAGAGC  0.0287
7. TGCACTTTGACAGAACATCTGC  -0.0496
8. TTAATCTCACAAGACACTGGTC  -0.0713
9. TTAAGTAATGTTTACATGCCTT  -0.579
10. TTTGGTTAATCTGTCGTCGAAA  -0.689
11. TAATCTGTCGTCGAAAACGGTA  -0.933
12. TAGGTTATTTGTGACTTCCAAA  -1.29

These sequences were tested against ZBTB8A in the same assay as above. Conditions: shRNA.

In order of rising sensor-assay potency score (higher = more potent):
1. TAGCGAATAATACATTTCGATG  -1.75
2. TAAATCTTTTTCCACAAGCTTG  -1.26
3. TAAAGTAGCCGCTACTAGCGAA  -0.929
4. TTTTTAATGGACTCTTTCCTTG  -0.893
5. TTCTACAATCTCCACATAGGAT  -0.772
6. TACACTTATGACATCAGTCATC  -0.715
7. TTTCTTTCTCACTAATGTCTAA  -0.493
8. TTGACTTATAATGAGTAACTTC  -0.468
9. TTGTTGAGTATTCTTCTGGGAG  -0.386
10. TAAAAGTCTTACATACACTTAT  -0.256
11. TTCAGCATCAATCTGTGCTTGT  0.622
